We go through 34 compounds from PubChem BioAssay AID2279 (Southern Research Specialized Biocontainment Screening …, 2010).

Results with a measured potency or affinity are listed apart. Calls of active or inactive are those of the source. The rule behind the calls is not given here.

The assay can be described thus: CCR5-tropic HIV-1 fusion blockers – cell-based, CCR5-tropic Env, dose response (AID 2279). The following applies: CCR5-tropic HIV-1 Env, reporter read-out; series mostly up to 50 µM.
As for `CCOc1cc(/C=C2/C(=N)N3C(=NC2=O)SN=C3S(=O)(=O)CC)ccc1OC(=O)c1ccco1`, the outcome was inactive.
Take `COc1ccc2c(c1)cc(C(=O)N/N=C/c1c(O)c(C(=O)O)cc3ccccc13)n2C`: the outcome was inactive.
With `O=C(CCN1C(=O)/C(=C/c2ccccc2Cl)SC1=S)Nc1ccccc1C(=O)O` the entry was “inactive”; with `COc1cc(/C=C2/SC(=S)N(CC(=O)O)C2=O)ccc1OCC(=O)Nc1ccc(C)c(C)c1`, “inactive”; with `COc1cc(/C=C2\SC(=Nc3ccccc3)N(CCc3c[nH]c4ccccc34)C2=O)ccc1OC(C)C(=O)O` (centres undefined), “inactive”.
`CCOC(=O)c1c(N2C(=O)Nc3cc(Cl)c(Cl)cc3N2O)sc2c1CCCCC2`: the result was inactive.
For `CC(C)S(=O)(=O)C1=NSC2=NC(=O)/C(=C\c3ccc(-c4ccccc4)o3)C(=N)N21`, the result was inactive.
Next, `O=C1NN(c2ccc(Cl)c(Cl)c2)C(=O)/C1=C/c1ccc(-c2ccccc2C(=O)O)o1`: “inactive”; `O=C1NN(c2ccc(Cl)c(Cl)c2)C(=O)/C1=C/c1cccc(OC(=O)c2cccs2)c1`: “inactive”.
In the case of `O=C(O)CN1C(=O)/C(=C\c2cc(Br)ccc2OCc2ccc(Cl)cc2)SC1=S`, the result was inactive.
Take `O=C(NCCc1ccccc1)c1ccc2c(=O)[nH]c3c(C(=O)NCC4CCCO4)sc(=S)n3c2c1` (centres undefined): the outcome was inactive.
Next, `N#Cc1c(-c2ccccc2)nc(SCC(=O)Nc2ccc(OC(F)(F)Cl)cc2)[nH]c1=O`: “inactive”.
Regarding `CC(C)S(=O)(=O)C1=NSC2=NC(=O)/C(=C\c3ccc(OC(=O)c4ccco4)cc3)C(=N)N21`, the outcome was inactive.
With `N#Cc1c(SCC(=O)Nc2nc3ccc(Br)cc3s2)sc2c(O)cc(=O)[nH]c12` the entry was “inactive”; with `O=C(O)c1cc(-c2ccc(/C=N/Nc3ccc(Cl)cc3)o2)ccc1Cl`, “inactive”; with `Cc1ccc(S(=O)(=O)/N=C2/NC(=O)/C(=C/c3cc([N+](=O)[O-])ccc3O)S2)cc1`, “inactive”.
With `O=C(O)CSc1ncnc2c1sc1nc(-c3ccccc3)c3c(c12)CCC3` the entry was “inactive”; with `CCCOc1ccc(C(=O)NNC(=S)NC(=O)c2cc(-c3ccccc3)nc3ccccc23)cc1`, “inactive”.
With `CCOc1ccc(C2C(C(=O)Nc3ccccc3)=C(C)N=c3s/c(=C/c4cccc(OCC(=O)O)c4)c(=O)n32)cc1` (centres undefined), the outcome was inactive.
Next, `O=C(NC(=S)Nc1ccccc1C(=O)O)c1ccc(-c2ccc(Br)cc2)o1`: “inactive”; `CCOc1cc(/C=C2\C(=O)N(c3cccc(C(=O)O)c3)N=C2C(F)(F)F)ccc1OCC(=O)Nc1ccccc1OC`: “inactive”.
`O=C(Nc1ccc(Br)cc1C(=O)O)c1ccc2c(c1)C(=O)N(Cc1ccccc1)C2=O`: the outcome was inactive.
As to `COc1ccc(OC)c(/C=C2\SC(=S)N(NS(=O)(=O)c3ccc(C)cc3)C2=O)c1`, the outcome was inactive.
For `O=C1NC(=Nc2ccccc2Cl)S/C1=C\c1cccc([N+](=O)[O-])c1O`, the outcome was inactive.
With `N=C1/C(=C\c2ccc(-c3cccc(C(=O)O)c3)o2)C(=O)N=C2SC=C(c3ccccc3)N12` the entry was “inactive”.
For `Cc1cc(/C=C2\C(=N)N3N=C(S(C)(=O)=O)SC3=NC2=O)c(C)n1Cc1ccccc1`, the outcome was inactive.
Regarding `CCOc1cc(/C=C2\SC(=S)N(C(C(=O)O)c3ccccc3)C2=O)ccc1O` (centres undefined), the result was inactive.
Consider `CC1=C(C(=O)OC(C)C)C(c2ccc(Cl)cc2)n2c(s/c(=C\c3ccc(OCC(=O)O)cc3)c2=O)=N1` (centres undefined), for which the outcome was inactive.
Next, `CCCOc1ccc(C2C(C(=O)c3cc4ccccc4o3)=C(O)C(=O)N2c2cc(C)on2)cc1` (centres undefined): “inactive”; `O=C1N=c2ccc(Br)cc2=C1c1sc(=S)n(NS(=O)(=O)c2ccccc2)c1O`: “inactive”.
In the case of `CCc1nnc(NS(=O)(=O)c2ccc(NC(=O)/C=C/c3ccccc3Cl)cc2)s1`, the outcome was inactive.
On to `CCOC(=O)c1sc(N2C(=O)C(O)=C(C(=O)c3ccco3)C2c2ccc([N+](=O)[O-])cc2)nc1C` (centres undefined), for which the result was inactive.
With `O=C(O)C1Nc2ccc(Br)cc2C2C=CCC12` (centres undefined) the entry was “inactive”.
With `O=C(CCN1C(=O)/C(=C\c2ccccc2F)SC1=S)Nc1ccc(C(=O)O)c(O)c1` the entry was “inactive”.
